Rows were chosen to be rich in hits. Some 4.7% of all compounds tested hit in one or more screens of this group.
D1 ag – activates the human D1 dopamine receptor | 360,000 tested, 1% active | activation, % at 2 µM | HEK293 T-REx D1 cells, calcium flux, agonist mode | AID 504660; further: 0% is about no effect
Target sequence (P21728 whole entry, looked up): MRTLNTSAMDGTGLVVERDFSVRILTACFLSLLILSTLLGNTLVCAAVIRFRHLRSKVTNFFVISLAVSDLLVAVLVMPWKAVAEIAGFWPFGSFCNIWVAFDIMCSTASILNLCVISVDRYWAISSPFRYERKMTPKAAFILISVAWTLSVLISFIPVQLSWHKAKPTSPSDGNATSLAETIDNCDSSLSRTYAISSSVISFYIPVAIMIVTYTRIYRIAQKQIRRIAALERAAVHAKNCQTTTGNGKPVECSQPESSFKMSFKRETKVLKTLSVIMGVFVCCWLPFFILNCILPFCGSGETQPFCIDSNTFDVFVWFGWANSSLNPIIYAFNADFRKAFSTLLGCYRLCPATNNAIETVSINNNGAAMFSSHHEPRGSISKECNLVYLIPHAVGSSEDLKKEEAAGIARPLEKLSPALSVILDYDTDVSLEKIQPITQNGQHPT
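Inducible HEK293 T-REx D1 cells, force-coupled to calcium signalling, were plated at 4000 cells/well with tetracycline and held overnight at 30 C. After no-wash calcium dye loading, compound-evoked calcium rise over 180 s flagged agonists.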
TRHR agonist – TRH receptor (human) agonism; P34981; TRHR cells, calcium flux fluo-8, FDSS agonist mode; activation, % at 2 µM; 360,000 tested, 0.18% active; AID 493084; further: 0% is about no effect
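Read-out: compound-evoked intracellular calcium rise in TRHR cells, fluo-8 dye, kinetic FDSS fluorescence at 1 s/cycle following a 10-cycle baseline. Cells cultured overnight before dye loading (30 min–1.5 h, RT).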
D1 antagonist – human D1 dopamine receptor antagonism; HEK293 TREx D1 cells, calcium flux, dopamine EC80; stronger effect = lower value; AID 504652; 360,000 tested, 3.2% active; P21728; activity change, negative = inhibition, % at 10 µM; in the data active means activity change below about -30%; further: on the % scale 0 is the no-effect control and ±100 the full control effect
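HEK293 T-REx cells expressing inducible, force-coupled D1 receptor; no-wash Ca dye, 30–90 min RT. Cmpd → 180 s read at 1 Hz → EC80 DA → 180 s read.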
TRHR PAM – allosteric enhancers of human TRH receptor | enhancement, % at 2 µM | 360,000 tested, 0.66% active | P34981 | TRHR cells, fluo-8 calcium fluorescence, EC20 TRH enhancement | AID 493056; in the data active means enhancement above about 30%; further: 0% is about no effect
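TRHR-expressing cells loaded with fluo-8 calcium dye were read kinetically (ex 480/em 530) during compound addition, then stimulated with an EC20 of TRH (10 nM final). Enhancement of the Gq-mediated intracellular calcium response was scored.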
D1 potentiator – human D1 dopamine receptor positive modulation; 360,000 tested, 0.036% active; potentiation, % at 10 µM; P21728; HEK293 TREx D1 cells, calcium flux, dopamine EC20 potentiation; in the data active means potentiation above about 30%; further: 0% is about no effect
* hit, by the source's call; x = no result given. Unless noted, no stated cut-off is given here; in the data, active means activation above about 30%; inactive means the rest.

SMILES | D1 ag | TRHR agonist | D1 antagonist | TRHR PAM | D1 potentiator
CC(=O)Nc1ccc(Nc2nnc(-c3ccc(C)c(S(=O)(=O)NCCO)c3)c3ccccc23)cc1 | 2 | 0 | 2 | 3 | -4
CC(=O)Nc1ccc(S(=O)(=O)Nc2ccc(C(=O)NCC(=O)O)cc2)cc1 | 2 | 1 | -66* | 7 | -3
NC1=NC[C@H](Cc2ccccc2)N1CCCCC1CCCCC1 | 11 | 0 | 29 | 3 | 5
COc1ccccc1NC(=O)C1=C(C)Nc2nc(SCc3ccc(Cl)cc3)nn2C1c1ccccc1Cl (configuration not stated) | 2 | 1 | 27 | 3 | 0
CCOc1cc(CNCc2cccnc2)ccc1OCC(=O)NC(C)(C)C | 3 | 0 | 3 | 36* | -6
N#CC1=C(N)SC(N)=C(C#N)C1c1ccc(C(F)(F)F)cc1 | -1 | 2 | -2 | 3 | 1
O=C(Nc1ccc(N2CCN(C(=O)c3ccco3)CC2)cc1)c1ccccc1 | 1 | 0 | -56* | 4 | 2
COc1ccccc1NC(=O)c1cc(S(=O)(=O)NCc2ccccc2)ccc1F | 3 | -3 | -1 | -3 | -5
Cc1nnc(SCCOC(N)=O)n1C | 6 | 0 | -6 | 2 | 1
CC(=O)Cc1nsc(NC(=O)c2ccc(-c3cc(Cl)ccc3Cl)o2)n1 | 6 | -1 | -13 | -9 | 9
Cc1ccc(Cl)cc1N1CCN(S(=O)(=O)c2cn(C)c(C)n2)CC1 | 1 | 0 | 7 | 1 | 1
CC(=O)Nc1cccc(NC(=O)COc2ccccc2C)c1 | 7 | 0 | -39* | 6 | -7
CC(C)CCn1c(/C=C/c2ccccc2)nc2ccccc21 | 10 | -1 | -32* | 1 | -5
Cc1ccc(Nc2nc(Cl)nc(NC(C)(C)C)n2)cc1 | 11 | 1 | -37* | -7 | -1
Cc1cc(=O)[nH]c2c(C)cc(S(=O)(=O)NCc3ccccc3)cc12 | 3 | 1 | -39* | -6 | -3
OCCCNc1nc(-c2ccc(Cl)cc2)nnc1-c1ccc(Br)cc1 | 3 | 0 | -40* | 21 | -12
NC(=S)Nc1ccc(Oc2ccc(NC(N)=S)cc2)cc1 | 1 | 0 | -30* | 9 | -2
CC(=O)NS(=O)(=O)c1ccc(N=NN2CCOCC2)cc1 | 0 | -1 | -57* | -23 | -6
COc1ccc(C(OC(=O)c2ccco2)C(=O)NC(C)(C)C)cc1 (configuration not stated) | -1 | 2 | 6 | 30 | -4
O=C(NCc1ccccc1CN1CCCC1)c1cccc(S(=O)(=O)N2CCCC2)c1 | 3 | 0 | -13 | 7 | -2
CCOC(=O)c1sc(NC(=O)CSc2nc3c(cc2C#N)CCCCCC3)c(C#N)c1C | 42* | 16 | 9 | -9 | -1
CC(C)(C)c1ccc(C(=O)NCCCNC(=O)c2ccco2)cc1 | 4 | 0 | -3 | 1 | x
COc1cc(C(=O)N2CCN(C(=O)C3CC3)CC2)cc(OC)c1OC | 1 | 0 | -42* | 3 | -19
O=C1COc2ccc(C(=O)COC(=O)CCSc3ccc(Cl)cc3)cc2N1 | 1 | 0 | -1 | 5 | 0
COc1cccc2c(=O)cn[nH]c12 | 1 | 0 | -52* | 2 | -7
SMILES | D1 ag | TRHR agonist | D1 antagonist | TRHR PAM | D1 potentiator
COC(=O)/C=C1/N/C(=N\c2nc(C)cc(C)n2)N(c2ccccc2)C1=O | 1 | 0 | -7 | -2 | 0
OC(c1ccccc1)c1nc2ccccc2n1Cc1c(F)cccc1Cl (configuration not stated) | 12 | 0 | 5 | -6 | -2
O=C1/C(=C/c2cccc([N+](=O)[O-])c2)Oc2cc(O)ccc21 | 20 | 10 | -30 | -3 | -1
COCCn1c(/C=C/c2ccccc2)nc2ccccc21 | -1 | -2 | -34* | 6 | -3
Cc1cccc(NC(=O)C(NS(=O)(=O)c2ccc3c(c2)oc(=O)n3C)C(C)C)c1 (configuration not stated) | 1 | 0 | 4 | 2 | 6
COc1ccc(N(C)S(=O)(=O)c2cccc(C(=O)Nc3cccc(C(=O)NC4CC4)c3)c2)cc1 | 6 | 0 | -53* | 0 | -14
CCOc1ccc(/C=C2/SC(=S)N(C(C(=O)O)c3ccccc3)C2=O)cc1OCC (configuration not stated) | 5 | -2 | 6 | -3 | -4
O=C(CCNS(=O)(=O)c1ccccc1)OCC(=O)c1ccc(F)cc1 | 17 | 0 | -40* | -8 | -3
COc1cccc(Nc2ccc3cc(S(=O)(=O)N4CCC(C)CC4)ccc3n2)c1 | 2 | 1 | -23 | -2 | -6
CCOC(=O)c1c(-c2ccccc2)oc2ccc(NS(=O)(=O)c3cc(C)c(C)cc3C)cc12 | 5 | -1 | 3 | 4 | 2
Cc1ccccc1SCCNC(=O)c1ccccc1Br | 0 | -1 | 10 | 33* | -1
C[C@@H](NC(=O)c1nc[nH]c1C(=O)NCC(=O)OCc1ccccc1)c1ccccc1 | 0 | -1 | -23 | 30* | -7
O=S(=O)(c1ccc2c(c1)OCCO2)N1CCC(n2cnc3cc(F)ccc32)CC1 | 7 | 0 | -46* | 3 | -8
CCC(C)(C)c1ccc(OCC(=O)Nc2ccncc2)cc1 | 45* | 0 | -16 | 2 | -11
Cc1cccc(NC(=O)c2oc3ccccc3c2NC(=O)c2cc(=O)c3cc(Cl)ccc3o2)c1 | 2 | 1 | -10 | -1 | 0
O=[N+]([O-])c1ccc(P(=O)(Cc2ccccc2)c2ccccc2O)cc1 (configuration not stated) | 0 | -1 | -34* | 4 | -6
CC(=O)N1c2ccc(S(=O)(=O)N3CCC(C(=O)N4CCN(c5cc(Cl)ccc5C)CC4)CC3)cc2CC1C (configuration not stated) | 8 | 1 | -33* | -2 | -2
CCCCC(=O)NNC(=S)NC(=O)c1ccc(C)cc1 | 60* | 14 | -17 | 0 | 1
CN(C)S(=O)(=O)c1ccc(C(=O)Nc2ccc(S(=O)(=O)NC3=NCCCCC3)cc2)cc1 | 7 | 0 | -6 | -3 | 3
COc1ccc(N=CC2=C(O)CC(C)(C)CC2=O)cc1 | 3 | 0 | 2 | 38* | -5
COc1ccc(-c2cc(C(=O)NCc3ccccc3)no2)cc1OC | 37* | -1 | 2 | 25 | 0
Cc1ccc(OCCCC(=O)Nc2sc3c(c2C(N)=O)CCCC3)cc1 | 0 | 0 | 10 | 18 | 3
O=C(CC1(O)C(=O)N(CCc2ccccc2)c2ccc(Br)cc21)c1ccccc1O (configuration not stated) | -3 | 3 | 34 | -13 | 1
COc1ccccc1OCC(=O)NCC1(N(C)C)CCCCC1 | -2 | 0 | 11 | 1 | -1
CN1C(=O)c2ccccc2Sc2ccc(NC(=O)N3CCN(c4ccc(F)cc4)CC3)cc21 | 0 | -1 | -1 | 5 | -1
CCOC(=O)CC1(NC(=O)c2cc(COc3ccc(F)c(F)c3)on2)CCCCC1 | 31* | 2 | 32 | 1 | -2
O=C(COC(=O)COc1ccccc1)Nc1ncc([N+](=O)[O-])s1 | 6 | 0 | 9 | 1 | -8
COc1cccc(CNC(=O)Cn2cc3c(n2)-c2c(oc(C(=O)N4CCOCC4)c2C)CC3)c1 | 3 | 0 | -29 | 4 | 4
